Source: the supplement of paper PMC12350171
Counter-ions that a name gives are not always drawn.

Experiments:
Settings in all cases: 20 µM
[1] = test system: Haemophilus parainfluenzae; experiment: growth AUC normalised to DMSO control (fraction of control); higher = less growth inhibition, active = hit call of the paper
Method in brief: (§1)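 Hemin and NAD were added to the medium for Haemophilus parainfluenzae. All pathogens, after two anaerobic passages, were inoculated at a starting OD578 of 0.01 into pre-reduced mGAM plates with 20 μM compound and 1% DMSO under breathable seals, and OD578 was read hourly for 24 h in three biological replicates. AUC of each growth curve was obtained with the trapezoidal rule up to the exponential-to-stationary transition and normalised to DMSO controls from the same plate.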

[2] = test system: Salmonella enterica typhimurium; experiment: as above
Method in brief: as §1

Shigella flexneri = experiment: as above
Method in brief: as §1

Vibrio cholerae = experiment: as above
Method in brief: as §1

[3] = test system: Yersinia pseudotuberculosis; experiment: as above
Method in brief: as §1

P. vulgatus RND KO = experiment: growth AUC normalised to DMSO control (median) (fraction of control); higher = less growth inhibition, active = hit call of the paper
Method in brief: (§2)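 Area under the growth curve, calculated by the trapezoidal rule up to entry into stationary phase, was normalised to vehicle wells on the same plate. Strains had been passaged twice overnight without oxygen and then grown in mGAM in 96-well plates from OD578 0.01, each with an approved-drug library compound at 20 μM in 1% DMSO. OD578 was read hourly over 24 h in an anaerobic incubator, and the median of three biological replicates is given.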

P. vulgatus WT = experiment: as above
Method in brief: as §2

[4] = test system: S. enterica typhimurium WT; experiment: as above
Method in brief: as §2

[5] = test system: S. enterica typhimurium tolC KO; experiment: as above
Method in brief: as §2

Measured: growth AUC normalised to DMSO control
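For growth AUC normalised to DMSO control (median) in this document: active when median AUC fell below 0.1.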

CC(NC(C)(C)C)C(=O)c1cccc(Cl)c1 (configuration not stated) [Bupropion hydrochloride]
inactive: [1] 1.01 | [2] 1 | Shigella flexneri 1.05 | Vibrio cholerae 1.05 | [3] 1.01 | P. vulgatus RND KO 1.03 | P. vulgatus WT 1.03 | [4] 0.996 | [5] 1

Oc1cc(Cl)ccc1Oc1ccc(Cl)cc1Cl [Triclosan]
active: [1] 0.0433 | [2] 0.00977 | Shigella flexneri 0.0073 | Vibrio cholerae 0.184 | [4] 0.00521 | [5] 0.00694
inactive: [3] 0.911 | P. vulgatus RND KO 0.462 | P. vulgatus WT 0.357

CC(=O)O[C@H]1C[C@H](O[C@H]2[C@@H](O)C[C@H](O[C@H]3[C@@H](O)C[C@H](O[C@H]4CC[C@@]5(C)[C@H](CC[C@@H]6[C@@H]5C[C@@H](O)[C@]5(C)[C@@H](C7=CC(=O)OC7)CC[C@]65O)C4)O[C@@H]3C)O[C@@H]2C)O[C@H](C)[C@H]1O[C@@H]1O[C@H](CO)[C@@H](O)[C@H](O)[C@H]1O [Lanatoside C]
inactive: [1] 1.04 | [2] 1.01 | Shigella flexneri 1.01 | Vibrio cholerae 1.02 | [3] 0.984 | P. vulgatus RND KO 1.01 | P. vulgatus WT 1.06 | [4] 1.01 | [5] 0.997

C[N+]1([O-])[C@@H]2C[C@@H](OC(=O)[C@H](CO)c3ccccc3)C[C@H]1[C@@H]1O[C@@H]12 (some centres not stated) [Scopolamin-N-oxide hydrobromide]
inactive: [1] 0.991 | [2] 0.992 | Shigella flexneri 1.02 | Vibrio cholerae 1.07 | [3] 1.01 | P. vulgatus RND KO 1.04 | P. vulgatus WT 1.02 | [4] 1.02 | [5] 1.01

CCNCC(O)c1cccc(O)c1 (configuration not stated) [Etilefrine hydrochloride]
inactive: [1] 0.987 | [2] 0.976 | Shigella flexneri 0.987 | Vibrio cholerae 0.995 | [3] 0.979 | P. vulgatus RND KO 0.997 | P. vulgatus WT 0.995 | [4] 0.993 | [5] 1

CN1[C@@H]2CC[C@H]1C[C@@H](OC(=O)[C@H](CO)c1ccccc1)C2 [(L) Hyoscyamine]
inactive: [1] 0.945 | [2] 0.983 | Shigella flexneri 1.04 | Vibrio cholerae 1.05 | [3] 1.01 | P. vulgatus RND KO 1 | P. vulgatus WT 1 | [4] 1.01 | [5] 1

CC(C)(N)Cc1ccccc1 [Phentermine hydrochloride]
active: P. vulgatus RND KO 0.0617
inactive: [1] 1.02 | [2] 1.02 | Shigella flexneri 1.03 | Vibrio cholerae 1.04 | [3] 1.01 | P. vulgatus WT 0.458 | [4] 0.992 | [5] 0.996

CN(C)C(=O)Oc1ccc[n+](C)c1 [Pyridostigmine iodide]
inactive: [1] 0.994 | [2] 1 | Shigella flexneri 1.03 | Vibrio cholerae 1.02 | [3] 0.992 | P. vulgatus RND KO 1 | P. vulgatus WT 1.03 | [4] 1.01 | [5] 0.991

CN1[C@@H]2CC[C@H]1C[C@@H](OC1c3ccccc3CCc3ccccc31)C2 [Deptropine citrate]
inactive: [1] 0.95 | [2] 0.993 | Shigella flexneri 0.971 | Vibrio cholerae 0.926 | [3] 0.965 | P. vulgatus RND KO 0.941 | P. vulgatus WT 0.945 | [4] 0.994 | [5] 0.942

CC[C@@H](C(N)=O)N1CCCC1=O [Levetiracetam]
inactive: [1] 1.04 | [2] 1.01 | Shigella flexneri 1.03 | Vibrio cholerae 1.05 | [3] 1.01 | P. vulgatus RND KO 1.01 | P. vulgatus WT 1.03 | [4] 1.01 | [5] 1

CCC1(C)CC(=O)NC(=O)C1 [Bemegride]
inactive: [1] 1.02 | [2] 1.02 | Shigella flexneri 1.01 | Vibrio cholerae 1.05 | [3] 1.01 | P. vulgatus RND KO 1.03 | P. vulgatus WT 1.08 | [4] 1.02 | [5] 1.01

CC(=O)OC1CN2CCC1CC2 (configuration not stated) [Aceclidine hydrochloride]
inactive: [1] 1.02 | [2] 1 | Shigella flexneri 1.01 | Vibrio cholerae 1.03 | [3] 0.994 | P. vulgatus RND KO 0.994 | P. vulgatus WT 1.03 | [4] 1.01 | [5] 0.999

Oc1ccc2c3c1O[C@H]1[C@@H](O)CC[C@@]4(O)[C@@H](C2)N(CC2CCC2)CC[C@]314 [Nalbuphine hydrochloride]
inactive: [1] 0.982 | [2] 0.984 | Shigella flexneri 0.974 | Vibrio cholerae 0.984 | [3] 0.905 | P. vulgatus RND KO 0.997 | P. vulgatus WT 0.966 | [4] 0.988 | [5] 0.995
